Structures are written as SMILES. For some of these results: Potency and affinity values are given separately.

Holding throughout (parameters): scale not given: direction of the effect not stated beside the values
For test [1], the target named is Protein translocase subunit SecA (Escherichia coli (strain K12)) (UniProt P10408). Put plainly: Assay to Identify E. coli SecA ATPase Inhibitors. It is filed as functional. The following applies: 30 µM.
In test [2] the target is T1, Ubiquitin-activating enzyme e1, putative (Leishmania donovani (strain BPK282A1)) (UniProt E9BSI1).
T1 sequence (whole entry): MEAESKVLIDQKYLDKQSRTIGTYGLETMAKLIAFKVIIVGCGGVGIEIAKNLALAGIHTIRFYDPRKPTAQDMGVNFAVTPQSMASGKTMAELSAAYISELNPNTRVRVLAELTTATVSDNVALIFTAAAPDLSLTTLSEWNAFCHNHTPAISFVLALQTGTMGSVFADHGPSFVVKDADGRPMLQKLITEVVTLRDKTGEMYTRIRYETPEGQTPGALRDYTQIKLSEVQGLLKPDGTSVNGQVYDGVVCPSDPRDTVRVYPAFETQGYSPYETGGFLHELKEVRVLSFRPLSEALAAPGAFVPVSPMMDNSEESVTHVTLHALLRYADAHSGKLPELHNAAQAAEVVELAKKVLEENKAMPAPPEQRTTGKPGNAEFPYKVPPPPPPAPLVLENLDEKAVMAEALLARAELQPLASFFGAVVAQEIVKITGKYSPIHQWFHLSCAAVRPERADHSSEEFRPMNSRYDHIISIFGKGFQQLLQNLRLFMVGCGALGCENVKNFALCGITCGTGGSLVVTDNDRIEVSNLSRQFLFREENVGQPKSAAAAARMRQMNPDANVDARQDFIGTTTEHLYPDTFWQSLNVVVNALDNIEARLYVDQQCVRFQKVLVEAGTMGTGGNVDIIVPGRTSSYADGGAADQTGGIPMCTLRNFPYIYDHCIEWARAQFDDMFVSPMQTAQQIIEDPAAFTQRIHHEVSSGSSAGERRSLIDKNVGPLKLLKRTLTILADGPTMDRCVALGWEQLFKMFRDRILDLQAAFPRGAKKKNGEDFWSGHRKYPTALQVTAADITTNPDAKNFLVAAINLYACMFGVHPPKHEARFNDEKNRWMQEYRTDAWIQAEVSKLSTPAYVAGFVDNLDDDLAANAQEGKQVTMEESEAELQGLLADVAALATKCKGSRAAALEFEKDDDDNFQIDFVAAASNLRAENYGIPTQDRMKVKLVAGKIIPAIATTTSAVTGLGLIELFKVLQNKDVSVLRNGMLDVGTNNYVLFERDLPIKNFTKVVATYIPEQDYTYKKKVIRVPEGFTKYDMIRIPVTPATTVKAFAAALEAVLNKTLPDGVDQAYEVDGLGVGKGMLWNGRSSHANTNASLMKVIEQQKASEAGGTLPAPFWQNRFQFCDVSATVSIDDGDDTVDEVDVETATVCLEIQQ
Briefly: Leishmania donovani Ubiquitin Activating Enzyme (LdE1). In kind it is functional. The following applies: 30 µM.

Test [3] concerns the target AMP-activated protein kinase, AMPK (Homo sapiens) (UniProt P54646+O43741+P54619+Q9UGJ0+Q9Y478+Q13131+Q9UGI9). Briefly: AMP-dependent Kinase enzyme assay. An in vitro enzyme assay that detects ADP turnover that is directly proportional to AMPK activity. This uses naive AMPK that is activated during the assay with MK-8722. It is filed as functional. The following applies: 30 µM.

For test [4], the target named is Sialic acid-binding Ig-like lectin 9 (Homo sapiens) (UniProt Q9Y336). Briefly: Hs-Siglec9 ALPHAscreen SOP 20170721. The following applies: 10 µM. (Alpha assays give light when donor and acceptor beads are brought close together.)
The next test deals with Trypanosoma cruzi. Briefly: Trypanosoma cruzi phosphomannomutase and mannose-1-phosphate guanylyltransferase assay. In kind it is functional. As to conditions: 10 µM.
Test [5] addresses T2, Arginase-2, mitochondrial (Homo sapiens) (UniProt P78540).
T2 sequence (whole entry): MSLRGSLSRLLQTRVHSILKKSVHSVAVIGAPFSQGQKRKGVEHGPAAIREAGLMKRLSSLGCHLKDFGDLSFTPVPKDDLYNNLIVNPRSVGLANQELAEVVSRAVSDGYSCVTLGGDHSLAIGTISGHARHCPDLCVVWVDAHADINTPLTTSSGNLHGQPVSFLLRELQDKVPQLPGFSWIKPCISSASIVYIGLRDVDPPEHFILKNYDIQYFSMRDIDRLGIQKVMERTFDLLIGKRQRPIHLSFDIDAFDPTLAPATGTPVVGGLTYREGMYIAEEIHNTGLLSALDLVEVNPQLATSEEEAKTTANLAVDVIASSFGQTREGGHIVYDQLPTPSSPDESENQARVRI
Put plainly: in vitro enzyme assay to detect the production of urea directly proportional to the activity of Arginase II. Also: in the data most compounds retested in dose-response had high values. It is filed as functional. The following applies: 33.3 µM.

For test [6], the target named is T3, Proteasome subunit beta (Trypanosoma cruzi) (UniProt O96673).
T3 sequence (whole entry): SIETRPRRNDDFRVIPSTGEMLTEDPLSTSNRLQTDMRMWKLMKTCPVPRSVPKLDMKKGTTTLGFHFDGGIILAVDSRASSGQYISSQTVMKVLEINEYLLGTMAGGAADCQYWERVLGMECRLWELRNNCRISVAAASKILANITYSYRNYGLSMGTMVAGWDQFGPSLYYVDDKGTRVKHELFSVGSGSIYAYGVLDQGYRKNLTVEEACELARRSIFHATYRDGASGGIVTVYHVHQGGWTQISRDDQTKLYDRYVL
Briefly: Trypanosoma cruzi proteasome chymotrypsin-like activity (TcProtChymo) assay. Also: in the data most compounds retested in dose-response had high values. It is filed as functional. As to conditions: 9.37 µM.

For another test, the species on record is Homo sapiens. Briefly: To identify inhibition of the IFN signalling (Jak-Stat) pathway via expression of an eGFP reporter gene under the control of an IFN-stimulated response element (ISRE) containing MxA promoter. In kind it is functional. As to conditions: 30 µM.
Test [7] addresses T4, Tyrosyl-tRNA synthetase, putative (Trypanosoma cruzi (strain CL Brener)) (UniProt Q4DSP6).
T4 sequence (whole entry): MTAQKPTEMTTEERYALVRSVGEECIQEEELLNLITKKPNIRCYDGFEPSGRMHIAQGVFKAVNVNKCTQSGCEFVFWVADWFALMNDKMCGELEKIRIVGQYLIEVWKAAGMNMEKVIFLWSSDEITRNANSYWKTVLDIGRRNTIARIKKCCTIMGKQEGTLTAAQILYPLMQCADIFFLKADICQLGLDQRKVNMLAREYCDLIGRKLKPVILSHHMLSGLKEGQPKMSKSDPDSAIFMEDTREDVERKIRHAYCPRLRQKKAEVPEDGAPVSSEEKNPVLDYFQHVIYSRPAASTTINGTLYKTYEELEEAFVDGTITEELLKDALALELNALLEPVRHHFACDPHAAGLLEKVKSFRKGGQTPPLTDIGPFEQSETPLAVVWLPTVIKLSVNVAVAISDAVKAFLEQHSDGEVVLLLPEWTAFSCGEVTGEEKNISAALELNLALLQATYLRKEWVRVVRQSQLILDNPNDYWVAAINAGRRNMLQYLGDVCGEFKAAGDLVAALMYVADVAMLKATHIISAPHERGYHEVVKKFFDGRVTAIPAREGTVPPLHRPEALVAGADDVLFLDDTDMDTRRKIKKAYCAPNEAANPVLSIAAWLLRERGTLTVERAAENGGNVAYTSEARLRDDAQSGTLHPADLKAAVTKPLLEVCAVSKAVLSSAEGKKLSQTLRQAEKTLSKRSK
Put plainly: Trypanosoma cruzi tyrosyl tRNA synthetase (TcYRS) _High Tyrosine SOP. Also: in the data most compounds retested in dose-response had high values. It is filed as functional. The following applies: 30 µM.

Test [8] has as its target T4, Tyrosyl-tRNA synthetase, putative (Trypanosoma cruzi (strain CL Brener)). Briefly: Trypanosoma cruzi tyrosyl tRNA synthetase (TcYRS) SOP. It is filed as functional. The following applies: 30 µM.
In test [9] the target is Chromo domain-containing protein 1 (Saccharomyces cerevisiae (strain ATCC 204508 / S288c) (Baker's yeast)) (UniProt P32657). Briefly: ScCHD-1 Enzyme Inhibition Assay. Also: in the data most compounds retested in dose-response had high values. In kind it is functional. As to conditions: 30 µM.
Sequence of Chromo domain-containing protein 1 (Saccharomyces cerevisiae (strain ATCC 204508 / S288c) (Baker's yeast)) (P32657 whole entry, the tested form may be a part): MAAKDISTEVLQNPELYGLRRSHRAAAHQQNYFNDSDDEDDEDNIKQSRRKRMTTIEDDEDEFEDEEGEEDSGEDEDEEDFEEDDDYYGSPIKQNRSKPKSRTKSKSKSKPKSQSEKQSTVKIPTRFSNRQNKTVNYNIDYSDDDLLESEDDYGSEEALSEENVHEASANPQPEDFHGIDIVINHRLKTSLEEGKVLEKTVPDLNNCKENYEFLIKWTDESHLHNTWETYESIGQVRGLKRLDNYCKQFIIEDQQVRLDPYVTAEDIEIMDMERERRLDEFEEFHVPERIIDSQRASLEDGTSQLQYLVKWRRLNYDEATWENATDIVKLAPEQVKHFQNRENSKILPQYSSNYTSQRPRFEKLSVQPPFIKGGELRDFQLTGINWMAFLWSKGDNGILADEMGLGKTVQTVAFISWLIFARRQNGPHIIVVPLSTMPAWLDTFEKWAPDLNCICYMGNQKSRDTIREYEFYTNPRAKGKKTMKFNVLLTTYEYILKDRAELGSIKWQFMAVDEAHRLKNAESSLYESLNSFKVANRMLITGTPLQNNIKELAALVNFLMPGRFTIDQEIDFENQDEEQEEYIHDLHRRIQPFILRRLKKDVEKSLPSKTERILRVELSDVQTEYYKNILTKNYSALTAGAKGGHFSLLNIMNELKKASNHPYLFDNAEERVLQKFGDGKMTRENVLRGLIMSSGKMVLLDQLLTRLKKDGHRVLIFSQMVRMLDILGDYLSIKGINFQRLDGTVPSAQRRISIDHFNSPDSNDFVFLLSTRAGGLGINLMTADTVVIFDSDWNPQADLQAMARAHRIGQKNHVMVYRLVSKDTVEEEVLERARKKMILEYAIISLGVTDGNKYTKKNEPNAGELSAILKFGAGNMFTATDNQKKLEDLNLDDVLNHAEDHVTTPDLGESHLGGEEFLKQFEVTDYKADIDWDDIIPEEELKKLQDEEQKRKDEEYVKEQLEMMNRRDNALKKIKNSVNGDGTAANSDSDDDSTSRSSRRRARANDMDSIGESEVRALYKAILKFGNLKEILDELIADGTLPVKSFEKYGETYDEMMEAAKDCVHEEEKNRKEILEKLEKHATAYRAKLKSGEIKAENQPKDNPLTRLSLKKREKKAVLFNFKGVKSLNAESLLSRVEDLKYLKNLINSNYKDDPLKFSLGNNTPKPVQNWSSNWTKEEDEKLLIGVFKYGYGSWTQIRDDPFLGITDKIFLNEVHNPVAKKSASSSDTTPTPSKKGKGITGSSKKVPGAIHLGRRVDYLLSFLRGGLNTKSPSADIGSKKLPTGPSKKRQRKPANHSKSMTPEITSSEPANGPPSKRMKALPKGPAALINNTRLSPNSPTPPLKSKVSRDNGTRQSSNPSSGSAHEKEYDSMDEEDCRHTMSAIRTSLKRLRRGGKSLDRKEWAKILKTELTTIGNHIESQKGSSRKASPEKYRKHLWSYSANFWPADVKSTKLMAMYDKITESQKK

Sequence of Protein translocase subunit SecA (Escherichia coli (strain K12)) (P10408 whole entry): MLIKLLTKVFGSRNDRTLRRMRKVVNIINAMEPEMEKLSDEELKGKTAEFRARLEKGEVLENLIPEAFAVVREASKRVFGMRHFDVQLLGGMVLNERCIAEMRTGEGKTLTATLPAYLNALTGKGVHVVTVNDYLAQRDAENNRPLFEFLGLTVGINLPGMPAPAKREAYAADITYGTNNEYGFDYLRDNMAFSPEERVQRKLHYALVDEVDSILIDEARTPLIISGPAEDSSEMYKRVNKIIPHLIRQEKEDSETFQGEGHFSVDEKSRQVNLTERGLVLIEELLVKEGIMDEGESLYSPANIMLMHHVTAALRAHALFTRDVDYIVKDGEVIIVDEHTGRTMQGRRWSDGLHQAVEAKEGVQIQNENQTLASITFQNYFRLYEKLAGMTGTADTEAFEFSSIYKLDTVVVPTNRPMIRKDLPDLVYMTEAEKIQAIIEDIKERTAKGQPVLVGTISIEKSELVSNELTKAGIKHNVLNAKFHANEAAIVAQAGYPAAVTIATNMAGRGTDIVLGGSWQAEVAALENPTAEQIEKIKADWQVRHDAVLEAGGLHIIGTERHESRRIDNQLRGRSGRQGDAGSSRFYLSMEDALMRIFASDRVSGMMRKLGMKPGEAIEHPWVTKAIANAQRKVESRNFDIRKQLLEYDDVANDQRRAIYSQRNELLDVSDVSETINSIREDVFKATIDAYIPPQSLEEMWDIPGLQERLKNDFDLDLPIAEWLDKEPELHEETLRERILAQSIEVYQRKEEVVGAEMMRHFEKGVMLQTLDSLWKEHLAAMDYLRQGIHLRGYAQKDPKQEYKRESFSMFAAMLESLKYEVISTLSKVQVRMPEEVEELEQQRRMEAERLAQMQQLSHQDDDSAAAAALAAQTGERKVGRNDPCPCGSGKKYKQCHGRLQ
Sequence of Sialic acid-binding Ig-like lectin 9 (Homo sapiens) (Q9Y336 whole entry): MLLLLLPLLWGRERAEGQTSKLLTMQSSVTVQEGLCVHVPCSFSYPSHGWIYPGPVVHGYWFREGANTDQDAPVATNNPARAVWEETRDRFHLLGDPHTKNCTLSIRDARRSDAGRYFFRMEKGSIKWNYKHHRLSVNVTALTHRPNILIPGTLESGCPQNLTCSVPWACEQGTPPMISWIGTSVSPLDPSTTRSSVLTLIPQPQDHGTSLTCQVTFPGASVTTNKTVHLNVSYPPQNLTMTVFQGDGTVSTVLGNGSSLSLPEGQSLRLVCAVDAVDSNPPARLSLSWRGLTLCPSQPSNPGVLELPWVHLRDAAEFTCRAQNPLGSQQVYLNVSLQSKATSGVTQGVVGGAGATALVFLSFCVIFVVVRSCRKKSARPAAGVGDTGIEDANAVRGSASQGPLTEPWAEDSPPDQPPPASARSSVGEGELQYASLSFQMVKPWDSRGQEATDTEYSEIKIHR

For `COc1cc(C)nc(N2CCN(C(=O)c3ccccc3C)CC2)n1`, the Percent Effect in test [1] is -6.89%; in test [2], 2.7%; in test [3], -5.76%; in test [4] it was 17.5%; in the test on Trypanosoma cruzi it was 8.4%; in test [5] it was -13.2%. The Percent Effect in [6] is 1.8%; in the test filed under Homo sapiens, 9.59%; in [7], 5.42%; in test [8], 18.5%; in [9], -18.4%.
For the compound `CCCNC(=O)N1CCN(Cc2cc(C)no2)CC1`, the Percent Effect in test [1] was -3.25%; in test [2] it was 23.7%; in test [3] it was -8.42%; in [4], -2.41%; in the test on Trypanosoma cruzi, 6.07%; in test [5], -2.16%. Besides, the Percent Effect in [6] was 17.5%; in the test filed under Homo sapiens it was 2.72%; in [7], 8.37%; in test [8], 23.5%; in [9], -7.68%.
With `CCNc1cc2c(nn1)CCN(C(=O)c1ccnc(N(C)C)c1)C2`, the Percent Effect was -2.5% in [1]; 5.26% in test [2]; -29.5% in test [3]; 4.93% in test [4]; 9.21% in the test on Trypanosoma cruzi; 4.98% in [5]. For the same compound, the Percent Effect in [6] was 5.01%; in the test listed under Homo sapiens, -24.9%; in test [7] it was 4.41%; in [8], 4.88%; in test [9], -5.51%.
With `Cc1nc(C)n(CC2CN(CC(=O)Nc3nccs3)CCO2)n1` (stereo not drawn), the Percent Effect in test [1] is -0.715%; in test [2], 1.39%; in [3] it was -0.871%; in test [4], 15.8%; in the test on Trypanosoma cruzi, 3.98%; in test [5], 10.6%. Also, the Percent Effect was 7.19% in test [6]; 20.3% in the test listed under Homo sapiens; 5.26% in test [7]; 10.3% in [8]; -1.52% in test [9].
As for `Cc1nc(CN2C(=O)C[C@@H]3[C@@H]2CCN3C(=O)C2CCOCC2)cs1`, the Percent Effect in [1] was -0.279%; in [2], 8.22%; in test [3] it was -5.72%; in [4], 3.96%; in the test with Trypanosoma cruzi it was 4.17%; in test [5], -5.19%. The Percent Effect in test [6] is 8.82%; in the test listed under Homo sapiens it was -4.21%; in test [7], 1.04%; in test [8], -3.7%; in test [9], -3.04%.
As to `CCNC(=O)[C@@H]1C[C@H](NC(=O)c2cncnc2C)CN1CCCSC`, the Percent Effect in [1] is -2.84%; in [2] it was 5.48%; in test [3] it was -7.63%; in test [4] it was 3.4%; in the test with Trypanosoma cruzi, 3.17%; in test [5], -3.59%. Besides, the Percent Effect in [6] was 9.68%; in the test filed under Homo sapiens it was -11.3%; in test [7] it was 4.17%; in test [8] it was 13.6%; in test [9], -0.349%.
Regarding `Cc1nc(C)n(CC2CCCN2CC(=O)Nc2ccnn2C(C)C)n1` (stereo not drawn), the Percent Effect in [1] was 3.15%; in test [2], 18.4%; in test [3], 16%; in test [4], -8.63%; in the test on Trypanosoma cruzi, -8.31%; in test [5], 2.16%. For the same compound, the Percent Effect in test [6] is 14%; in the test listed under Homo sapiens it was 1.93%; in [7], 5.42%; in [8], 16.1%; in test [9], -6.21%.
As to `O=C(Cc1ccsc1)N1CCC(n2nc(-c3ccco3)ccc2=O)CC1`, the Percent Effect was -7.59% in [1]; 6.76% in test [2]; 16.2% in test [3]; 33.6% in test [4]; -2.17% with Trypanosoma cruzi; -4.41% in test [5]. Also, the Percent Effect in [6] is 13.9%; in the test listed under Homo sapiens, -0.185%; in test [7], 9.68%; in [8] it was 6.49%; in test [9] it was -13.4%.

The record behind these values is ChEMBL document CHEMBL3988442, “University of Dundee, Small-Polar-MMV Screening Library” (2021).
